From PubChem BioAssay
Compounds with a hit are over-represented: about 12% of the library has one in this group of screens.
Sfp PPTase inh – inhibitors of Bacillus subtilis Sfp phosphopantetheinyl transferase; AID 1490; Biochemical Sfp PPTase activity, qHTS; Potency, µM, most hits filed as inhibitors; 310,000 compounds, 3.5% hits;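 further: the enzyme is Sfp with the accession as filed and its product quenches rhodamine fluorescence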
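Step 1, compound plus 15 nM Sfp-PPTase, 15 min, room temperature. Step 2, add rhodamine-CoA (5 uM) and BHQ-2-YbbR (12.5 uM). Step 3, read 525/598 nm fluorescence at 0 and 30 min.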
TDP1 inh – inhibitors of human tyrosyl-DNA phosphodiesterase TDP1 | Potency, µM (titrated, usually from 130 µM), hits mostly inhibitors | Q9NUW8 | recombinant TDP1, AlphaScreen DNA substrate cleavage | 350,000 compounds, 0.28% hits | AID 485290; further: nearly all actives have a fitted effect of over 40% in size
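Enzyme-compound mixtures sat 15 min at room temperature, followed by a 5 min reaction with 15 nM final substrate and 10 min with AlphaScreen beads. Recombinant human Tdp1 was used at 1 nM final.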
G9a inh – inhibitors of human histone lysine methyltransferase G9a; Q96KQ7; G9a H3K9 monomethylation, AlphaScreen, 2 h; Potency, µM (doses to about 102 µM), actives largely listed as inhibitors; 350,000 compounds, 8.8% hits; AID 504332; further: nearly all actives have a fitted effect of over 75% in size
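Step 1: enzyme (final 20 nM) with compound, 15 min RT. Step 2: substrate peptide 500 nM and SAM 20 uM, 2 h RT. Step 3: anti-H3K9me1 antibody and AlphaScreen beads, 10 min, then plate read.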
BAZ2B block – BAZ2B (human) inhibition | Q9UIF8 | AlphaScreen BAZ2B-H3K14Ac peptide displacement | Potency, µM (top dose mostly 114 µM), hits mostly inhibitors | 360,000 compounds, 4.4% hits; further: nearly all actives have a fitted effect of over 60% in size
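Protein-peptide AlphaScreen: BAZ2B 50 nM, b-H3K14Ac 50 nM, 1x PBS pH 7.4 + 0.01% Tween-20. Preincubation 30 min RT; cpd 30 min RT (top 110 uM); beads 20 min RT, light-protected.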
HP1b chromo inh – inhibitors of HP1-beta chromodomain binding to methylated histone tails; P83916; AlphaScreen HP1-beta / biotin-H3K9me3 peptide binding; Potency, µM (highest dose often 114 µM), usual class: inhibitors; 390,000 compounds, 0.56% hits; further: nearly all actives have a fitted effect of over 70% in size
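Compound inhibition of the preformed complex between 50 nM HP1-beta and 50 nM biotinylated H3K9me3 peptide was read by AlphaScreen. Buffer was PBS pH 7.4 with 0.01% Tween-20. Incubations ran 30 min at room temperature, with 10 ug/mL donor/acceptor beads.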
JMJD2A Tudor inh – inhibitors of human JMJD2A Tudor domain; AlphaScreen JMJD2A-Tudor / H3K4me3 peptide binding; Potency, µM (top dose mostly 114 µM), hits mostly inhibitors; 390,000 compounds, 4.4% hits; further: nearly all actives have a fitted effect of over 50% in size
Large screens that a line does not name were inactive. The call rests on the fitted dose curve; in most records, active means well fitted curve in the direction sought with a large enough effect; inconclusive means small, poorly fitted or top-dose-only effect, or another doubt; inactive means no such curve, though single readings can be large; an effect the other way counts as inactive or inconclusive.

Cc1ccc2cc(C#N)c(N3CCCN(C(=O)C4CCCO4)CC3)nc2c1 (centres undefined)	none
CC1CCN(c2csc3ccc(F)cc3c2=O)CC1	none (no result: Sfp PPTase inh)
C=CCn1c(Cc2cccs2)nnc1SCC(=O)c1ccc2ccccc2c1	G9a inh 28.2µM
Cc1ccccc1NC(=O)CC1SC(=NC2CCCCC2)NC1=O (centres undefined)	none
O=C(NCc1cccc(Br)c1)C1CC2Cn3c(nc4ccccc43)C2N1c1ccccc1 (centres undefined)	none (no result: Sfp PPTase inh, TDP1 inh, G9a inh, BAZ2B block)
C=CCOc1ccc(CNc2nccs2)cc1OCC	none
Cc1cn([C@@H]2C[C@H](N=[N+]=N)[C@H](CO)O2)c(=O)[nH]c1=O	none (no result: BAZ2B block, HP1b chromo inh, JMJD2A Tudor inh)
Cc1ccc(/C=C/C(=O)N2CCc3ccccc32)o1	Sfp PPTase inh 28µM, TDP1 inh inconclusive, G9a inh 22µM, BAZ2B block 45µM, HP1b chromo inh 45µM, JMJD2A Tudor inh 40µM
COc1ccc(/C=C(/C#N)c2nc(-c3ccc(-c4ccccc4)cc3)cs2)cc1OC	G9a inh inconclusive (no result: Sfp PPTase inh)
CN(CCCC(=O)NCCc1ccccc1)S(=O)(=O)c1ccc([N+](=O)[O-])cc1	none
O=C(Cn1cnc([N+](=O)[O-])c1)Nc1ccccc1C(F)(F)F	JMJD2A Tudor inh inconclusive (no result: TDP1 inh, G9a inh)
Cc1ccc(C)c(Cn2c(O)c(N=NC(=S)Nc3ccccc3F)c3ccccc32)c1	G9a inh inconclusive, HP1b chromo inh inconclusive, JMJD2A Tudor inh inconclusive
CC(C)(CC(=O)O)CC(=O)N1CCCN(c2nccc(C(F)(F)F)n2)CC1	none (no result: TDP1 inh)
CS(=O)(=O)N1CCN(C/C=C/c2ccccc2)CC1	G9a inh inconclusive
CC(=O)Nc1ccc(-c2csc(N/N=C\c3ccncc3)n2)cc1	Sfp PPTase inh 20µM, G9a inh 8.9µM, JMJD2A Tudor inh inconclusive (no result: TDP1 inh)
Cc1ccc(OCC(=O)Oc2ccc(C)c(C)c2)cc1	TDP1 inh 50µM
Cc1ccc2nc(NCc3ccccc3)c(C#N)cc2c1	Sfp PPTase inh 79µM (no result: TDP1 inh)
CN(CC(=O)Nc1ccc(N2CCOCC2)cc1)C(=O)CSc1ccc(F)cc1	G9a inh 12.6µM, JMJD2A Tudor inh inconclusive (no result: Sfp PPTase inh, TDP1 inh)
CNCc1ccccc1Sc1cccc(O)c1	none
COc1ccc(C2C(C(=O)c3ccco3)=C(O)C(=O)N2CCN2CCOCC2)cc1 (centres undefined)	G9a inh 50.1µM, JMJD2A Tudor inh inconclusive
O=C(O)c1cc(N=Nc2c(O)ccc3ccccc23)cc(C(=O)O)c1	G9a inh inconclusive, BAZ2B block inconclusive, HP1b chromo inh inconclusive, JMJD2A Tudor inh 28µM
CCC(C)(C)NC(=O)CN(C(=O)C(=O)Nc1ccc2c(c1)OCCO2)C1CC1	none
CC(=O)Nc1ccc(N=NC2C(=O)N(C(N)=S)N=C2C)cc1 (centres undefined)	Sfp PPTase inh inconclusive, G9a inh 79µM
O=c1c(-c2cccs2)nc2cnc(Oc3ccccc3)nc2n1C1CC1	none (no result: TDP1 inh, BAZ2B block, HP1b chromo inh, JMJD2A Tudor inh)
CCCCN(C)C(=O)Cn1nc(-c2ccc(Cl)cc2)ccc1=O	none (no result: TDP1 inh)
O=C(CCCSc1nc2ccccc2[nH]1)NC1CCCCC1	none
CCCCCCCCCCCCCC[N+](C)(C)Cc1ccccc1	Sfp PPTase inh 40µM (no result: TDP1 inh, BAZ2B block, HP1b chromo inh, JMJD2A Tudor inh)
CC(NC(=O)c1ccc(S(=O)(=O)N(C)C)cc1)c1ccccc1 (centres undefined)	JMJD2A Tudor inh 79µM
COc1ccc(-c2csc(/C(C#N)=C\c3ccc(O)c([N+](=O)[O-])c3)n2)cc1OC	BAZ2B block 11µM, HP1b chromo inh inconclusive, JMJD2A Tudor inh 13µM (no result: G9a inh)
Oc1[nH]c2ccc(Br)cc2c1N=NC(=S)N1CCOCC1	G9a inh 3.55µM, BAZ2B block 44.7µM, JMJD2A Tudor inh 17.8µM
CCCCCn1c(N)c(-c2nc3ccccc3o2)c2c([N+](=O)[O-])nn(C)c(=O)c21	BAZ2B block inconclusive, JMJD2A Tudor inh 45µM
S=c1[nH]nc(-c2ccccn2)n1/N=C/c1c(Cl)cccc1Cl	Sfp PPTase inh inconclusive, G9a inh 1.8µM, BAZ2B block 22µM, JMJD2A Tudor inh 3.5µM
